Experimental data reported in the supplement of paper PMC7858590.
Several values for one entry are separate records, joined by “and”; a condition that tells them apart may be missing. Equal entries are not always repeated.

Each compound was assayed on human monocyte-derived macrophages (polarized) (assay: cell shape (eccentricity) Z-score vs DMSO control; higher = more elongated, M2-like morphology). Conditions: 5 µM; 24 h; macrophage state: M1-polarized (IFNg + TNFa), cytokines present during treatment.
Experimental: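 Primary-screen hits were rescreened on polarized hMDMs with the differentiating cytokines (IL-4 + IL-13 or IFNg + TNFa) kept in the medium during treatment with compound at 5 uM for 24 h. The eccentricity Z-score vs DMSO wells is averaged over experiments.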

| SMILES | cell shape (Z-score) |
| --- | --- |
| CC(=Cc1ccc(C(=O)O)cc1)c1ccc2c(c1)C(C)(C)CCC2(C)C | -2.82 |
| Nc1nc(Nc2ccccc2)nc2c1ncn2C1OC(CO)C(O)C1O (stereo not given) | 2.02 |
| C=CC(=O)N1CCC[C@@H](n2nc(-c3ccc(Oc4ccccc4)cc3)c3c(N)ncnc32)C1 | 6.69 |
| NC(N)=NCCNS(=O)(=O)c1cccc2cnccc12 | -4.47 |
| Cc1cc(N2CCOCC2)cc2[nH]c(-c3c(NC[C@@H](O)c4cccc(Cl)c4)cc[nH]c3=O)nc12 | 2.38 |
| O=S(=O)(c1cccc2cnccc12)N1CCCNCC1 | -0.217 |
| CC1CNCCN1S(=O)(=O)c1cccc2cnccc12 (stereo not given) | -1.72 |
| CCCC(=O)Nc1ncnc2c1ncn2[C@@H]1O[C@@H]2COP(=O)(O)O[C@H]2[C@H]1OC(=O)CCC | 0.117 |
| c1ccc(-c2nnc(N3CCOCC3)nc2-c2ccccc2)cc1 | -1.34 |
| O=C(CCc1ccc(O)cc1)c1c(O)cc(O)cc1O | -3.42 |
| N#CC[C@H](C1CCCC1)n1cc(-c2ncnc3[nH]ccc23)cn1 | 1.19 |
| CC(C)(C)n1nc(-c2cccc3ccccc23)c2c(N)ncnc21 | 6.74 |
| C=CCn1c(=O)c2cnc(Nc3ccc(N4CCN(C)CC4)cc3)nc2n1-c1cccc(C(C)(C)O)n1 | 5.45 |
| COc1ccc2c(c1OC)CN(C)CCc1cc3c(cc1C(=O)C2)OCO3 | -5.59 |
| C[C@@]1(C(=O)Nc2ccc(F)nc2)CCCN1c1nc(Nc2cc(C3CC3)n[nH]2)c2cccn2n1 | 5.79 |
| Cc1cc(O)cc(=O)o1 | 7.71 |
| O=C(O)C[C@H](O)C[C@H](O)/C=C/c1c(C2CC2)nc2ccccc2c1-c1ccc(F)cc1 | 5.72 |
| C[C@@H](N)[C@H]1CC[C@H](C(=O)Nc2ccncc2)CC1 | 5.7 |
| O=c1cc(-c2ccc(O)cc2)oc2cc(O)ccc12 | 2.2 |
| N#CCNC(=O)c1ccc(-c2ccnc(Nc3ccc(N4CCOCC4)cc3)n2)cc1 | 22.9 |
| COc1ccc(N(C(=O)c2ccccc2)S(=O)(=O)c2cc(OC)ccc2OC)cc1 | -2.07 |
| O=C(O)c1ccc2c(c1)nc(Nc1cccc(Cl)c1)c1ccncc12 | 9.47 |

Same assay, conditions: 5 µM; 24 h; macrophage state: M2-polarized (IL-4 + IL-13), cytokines present during treatment

| SMILES | cell shape (Z-score) |
| --- | --- |
| CN[C@H]1CC[C@@H](c2ccc(Cl)c(Cl)c2)c2ccccc21 | -4.29 |
| COc1ccc(/C=C/C(=O)O)cc1OC | 1.19 |
| CC(=O)O[C@H]1C(=O)[C@@]2(C)[C@H]([C@H](OC(=O)c3ccccc3)[C@]3(O)C[C@H](OC(=O)[C@H](O)[C@@H](NC(=O)c4ccccc4)c4ccccc4)C(C)=C1C3(C)C)[C@]1(OC(C)=O)CO[C@@H]1C[C@@H]2O | -14.3 and -18.7 |
| C=C(NC(=O)C(=C)NC(=O)c1csc(C2=N[C@@H]3c4csc(n4)[C@H]4NC(=O)c5csc(n5)[C@H]([C@](C)(O)[C@@H](C)O)NC(=O)[C@H]5CSC(=N5)/C(=C/C)NC(=O)[C@H]([C@@H](C)O)NC(=O)c5csc(n5)[C@]3(CC2)NC(=O)[C@H](C)NC(=O)C(=C)NC(=O)[C@H](C)NC(=O)[C@H]([C@@H](C)CC)N[C@@H]2C=Cc3c([C@H](C)O)cc(nc3[C@H]2O)C(=O)O[C@@H]4C)n1)C(N)=O [Thiostrepton.2mM] | -5.55 |
| C[C@H]1CN([C@@H](C)CO)C(=O)Cc2cc(NC(=O)CCC(F)(F)F)ccc2O[C@H]1CN(C)S(=O)(=O)c1ccc(Cl)cc1 | -11 |
| O=C1c2ccc(Nc3ccc(F)cc3F)cc2CCc2ccc(OC[C@H](O)CO)cc21 | 2.03 |
| CC(=O)O[C@@H]1C[C@H]2C(C)(C)C(=O)C=C[C@]2(C)[C@H]2CC[C@@]3(C)[C@H](c4ccoc4)OC(=O)[C@H]4O[C@]43[C@@]21C | -8.96 |
| c1ccc2cc(C3=NCCN3)ncc2c1 | 0.271 |
| CC(=O)OCC(=O)[C@@]1(O)[C@H](OC(C)=O)C[C@H]2[C@@H]3CCC4=CC(=O)C=C[C@]4(C)[C@@]3(F)[C@@H](O)C[C@@]21C | -9.46 |
| O=C(CCCc1ccc(-c2ccccc2F)cc1)Nc1ccc(O)cc1 | -9.79 |
| COc1cc(O)c2c(=O)c(OC)c(-c3ccc(OC)c(OC)c3)oc2c1 | -8.25 |
| C=C(NC(=O)C(=C)NC(=O)c1csc(C2=N[C@@H]3c4csc(n4)[C@H]4NC(=O)c5csc(n5)[C@H]([C@](C)(O)[C@@H](C)O)NC(=O)[C@H]5CSC(=N5)/C(=C/C)NC(=O)[C@H]([C@@H](C)O)NC(=O)c5csc(n5)[C@]3(CC2)NC(=O)[C@H](C)NC(=O)C(=C)NC(=O)[C@H](C)NC(=O)[C@H]([C@@H](C)CC)N[C@@H]2C=Cc3c([C@H](C)O)cc(nc3[C@H]2O)C(=O)O[C@@H]4C)n1)C(N)=O | -11 |
| COCCCC/C(=N\OCCN)c1ccc(C(F)(F)F)cc1 | -6 |
| N=C(NCCCCCCNC(=N)NC(=N)Nc1ccc(Cl)cc1)NC(=N)Nc1ccc(Cl)cc1 | -10.6 and -7.15 |
| COC(=O)Nc1nc2cc(Sc3ccccc3)ccc2[nH]1 | -6.87 |
| CCN(CCCCOC(=O)c1ccc(OC)c(OC)c1)C(C)Cc1ccc(OC)cc1 (stereo not given) | -4.84 |
| NC(N)=Nc1nc(CSCC/C(N)=N/S(N)(=O)=O)cs1 | 0.285 |
| Nc1ccccc1NC(=O)c1ccc(CNC(=O)OCc2cccnc2)cc1 | -0.828 |
